# Experimental data taken from article PMC7862700, “An all-to-all approach to the identification of sequence-specific readers for epigenetic DNA modifications on cytosine”.
# Columns and labels:
# Assay in all cases: DAPPL (digital affinity profiling via proximity ligation, sequencing); 10 mM Tris-HCl pH 7.5, 50 mM NaCl, 1 mM DTT, 4% glycerol, room temperature, 30 min; GST-TFs on glutathione beads, 16-mer random dsDNA library, 0.1% formaldehyde crosslink after washing; high values mean tight binding
# FLI1 = target: T1, FLI1 (Homo sapiens, UniProt Q01543 1-452); conditions: protein: recombinant; tags: N-terminal GST; dsDNA, one strand shown
# T1 sequence: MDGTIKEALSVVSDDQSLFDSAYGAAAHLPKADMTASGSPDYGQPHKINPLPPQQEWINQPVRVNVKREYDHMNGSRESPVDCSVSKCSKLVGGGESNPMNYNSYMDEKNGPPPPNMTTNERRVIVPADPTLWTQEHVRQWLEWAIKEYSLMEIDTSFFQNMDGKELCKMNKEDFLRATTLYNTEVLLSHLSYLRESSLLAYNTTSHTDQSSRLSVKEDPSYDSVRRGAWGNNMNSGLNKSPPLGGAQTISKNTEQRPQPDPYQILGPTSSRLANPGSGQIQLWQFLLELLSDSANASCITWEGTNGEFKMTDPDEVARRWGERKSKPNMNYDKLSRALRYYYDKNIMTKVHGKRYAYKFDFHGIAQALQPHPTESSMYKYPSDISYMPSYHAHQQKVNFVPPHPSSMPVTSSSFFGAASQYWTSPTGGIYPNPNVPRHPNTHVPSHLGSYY
# In short: (§1)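 Pools were built from human transcription factors expressed in yeast as GST fusions, captured on glutathione beads and DNA-barcoded, along with a tag-only sample. Incubation with 200 nmole of a 16-mer random double-stranded DNA library lasted 30 min at room temperature in Tris/NaCl/DTT/glycerol buffer, and was followed by washing, 0.1% formaldehyde crosslinking, proximity ligation, PCR amplification and Illumina NextSeq500 sequencing. Binding signal is the quotient of each hexamer's read frequency for a factor and its frequency for the tag-only sample.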
# ELK1 = target: T2, ELK1 (Homo sapiens, UniProt P19419 1-428); conditions: protein: recombinant; tags: N-terminal GST; dsDNA, one strand shown
# T2 sequence: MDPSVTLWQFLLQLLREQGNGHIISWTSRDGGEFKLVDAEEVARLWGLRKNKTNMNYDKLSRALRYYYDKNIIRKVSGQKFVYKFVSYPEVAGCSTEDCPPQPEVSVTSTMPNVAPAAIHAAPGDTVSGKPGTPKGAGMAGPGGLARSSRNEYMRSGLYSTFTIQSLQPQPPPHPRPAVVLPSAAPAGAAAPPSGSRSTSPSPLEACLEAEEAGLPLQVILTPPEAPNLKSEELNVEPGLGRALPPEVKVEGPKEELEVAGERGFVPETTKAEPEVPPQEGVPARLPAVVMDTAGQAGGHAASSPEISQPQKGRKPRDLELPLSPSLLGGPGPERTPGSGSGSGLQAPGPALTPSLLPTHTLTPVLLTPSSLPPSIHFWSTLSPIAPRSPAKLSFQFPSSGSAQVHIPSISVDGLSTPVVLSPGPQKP
# In short: as §1
# GABPA = target: T3, GABPA (Homo sapiens, UniProt Q06546 1-454); conditions: protein: recombinant; tags: N-terminal GST; dsDNA, one strand shown
# T3 sequence: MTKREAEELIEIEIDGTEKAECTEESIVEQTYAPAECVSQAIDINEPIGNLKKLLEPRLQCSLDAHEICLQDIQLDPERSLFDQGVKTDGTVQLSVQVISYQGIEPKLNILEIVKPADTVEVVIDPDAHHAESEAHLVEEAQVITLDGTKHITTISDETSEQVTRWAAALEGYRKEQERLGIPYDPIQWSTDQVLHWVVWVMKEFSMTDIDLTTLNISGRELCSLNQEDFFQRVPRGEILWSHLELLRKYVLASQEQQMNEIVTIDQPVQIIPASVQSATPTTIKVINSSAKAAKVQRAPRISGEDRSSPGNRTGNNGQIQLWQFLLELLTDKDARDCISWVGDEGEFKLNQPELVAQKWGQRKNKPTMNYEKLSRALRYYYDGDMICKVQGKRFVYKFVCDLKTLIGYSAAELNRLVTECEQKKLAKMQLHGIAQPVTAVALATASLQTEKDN
# In short: as §1
# ERG = target: T4, ERG (Homo sapiens, UniProt P11308 1-479); conditions: protein: recombinant; tags: N-terminal GST; dsDNA, one strand shown
# T4 sequence: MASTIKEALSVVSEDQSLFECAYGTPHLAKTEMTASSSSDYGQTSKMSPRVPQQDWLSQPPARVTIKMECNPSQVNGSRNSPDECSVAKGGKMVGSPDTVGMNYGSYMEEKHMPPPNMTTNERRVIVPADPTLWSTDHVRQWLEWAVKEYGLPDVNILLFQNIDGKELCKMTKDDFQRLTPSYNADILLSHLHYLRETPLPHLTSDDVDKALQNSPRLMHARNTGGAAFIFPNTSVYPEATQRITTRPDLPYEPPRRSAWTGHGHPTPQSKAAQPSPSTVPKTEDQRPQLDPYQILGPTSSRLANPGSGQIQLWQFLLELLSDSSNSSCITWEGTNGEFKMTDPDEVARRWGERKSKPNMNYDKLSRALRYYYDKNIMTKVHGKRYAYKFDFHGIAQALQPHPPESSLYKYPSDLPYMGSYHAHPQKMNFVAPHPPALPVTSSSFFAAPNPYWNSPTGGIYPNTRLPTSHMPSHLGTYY
# In short: as §1
# ELF1 = ELF1 (Homo sapiens, UniProt P32519 1-619); conditions: protein: recombinant; tags: N-terminal GST; dsDNA, one strand shown
# Sequence of ELF1 (P32519 whole entry): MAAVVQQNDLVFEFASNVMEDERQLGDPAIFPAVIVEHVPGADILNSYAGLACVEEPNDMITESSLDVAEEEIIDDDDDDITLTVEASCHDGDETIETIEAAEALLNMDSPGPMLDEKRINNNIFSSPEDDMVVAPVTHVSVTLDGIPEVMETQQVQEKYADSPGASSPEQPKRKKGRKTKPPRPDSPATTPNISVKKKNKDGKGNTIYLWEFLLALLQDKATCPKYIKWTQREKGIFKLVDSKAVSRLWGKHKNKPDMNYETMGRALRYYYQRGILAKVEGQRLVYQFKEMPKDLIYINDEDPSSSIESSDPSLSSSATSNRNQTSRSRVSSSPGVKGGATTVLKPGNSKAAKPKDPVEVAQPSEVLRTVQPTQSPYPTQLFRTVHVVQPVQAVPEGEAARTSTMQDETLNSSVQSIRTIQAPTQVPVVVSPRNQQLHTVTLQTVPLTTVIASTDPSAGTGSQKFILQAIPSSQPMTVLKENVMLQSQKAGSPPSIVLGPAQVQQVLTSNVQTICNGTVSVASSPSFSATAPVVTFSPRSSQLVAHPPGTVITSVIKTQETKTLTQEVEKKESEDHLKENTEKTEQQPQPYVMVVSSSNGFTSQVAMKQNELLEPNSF
# In short: as §1
# EHF = target: T5, EHF (Homo sapiens, UniProt Q9NZC4 1-300); conditions: protein: recombinant; tags: N-terminal GST; dsDNA, one strand shown
# T5 sequence: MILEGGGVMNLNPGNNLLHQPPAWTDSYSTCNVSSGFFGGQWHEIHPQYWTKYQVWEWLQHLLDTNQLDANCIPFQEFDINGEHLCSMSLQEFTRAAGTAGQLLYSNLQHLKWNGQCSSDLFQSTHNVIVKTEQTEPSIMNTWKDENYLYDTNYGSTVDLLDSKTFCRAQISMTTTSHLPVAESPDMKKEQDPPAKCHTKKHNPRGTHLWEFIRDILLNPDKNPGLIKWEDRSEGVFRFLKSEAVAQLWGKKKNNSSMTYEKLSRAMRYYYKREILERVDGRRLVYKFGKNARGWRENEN
# In short: as §1
# SPI1 = SPI1 (Homo sapiens, UniProt P17947 1-270); conditions: protein: recombinant; tags: N-terminal GST; dsDNA, one strand shown
# In short: as §1
# SPIB = SPIB (Homo sapiens, UniProt Q01892 1-262); conditions: protein: recombinant; tags: N-terminal GST; dsDNA, one strand shown
# Sequence of SPIB (Q01892 whole entry): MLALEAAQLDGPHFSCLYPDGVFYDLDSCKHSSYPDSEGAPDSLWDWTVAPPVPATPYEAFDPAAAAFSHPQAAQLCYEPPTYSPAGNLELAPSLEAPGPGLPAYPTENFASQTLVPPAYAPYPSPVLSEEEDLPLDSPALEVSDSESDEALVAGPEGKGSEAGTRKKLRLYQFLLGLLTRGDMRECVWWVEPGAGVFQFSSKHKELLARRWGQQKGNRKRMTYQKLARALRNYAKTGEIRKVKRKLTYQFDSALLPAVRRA
# In short: as §1
# ELK3 = target: T6, ELK3 (Homo sapiens, UniProt P41970 1-407); conditions: protein: recombinant; tags: N-terminal GST; dsDNA, one strand shown
# T6 sequence: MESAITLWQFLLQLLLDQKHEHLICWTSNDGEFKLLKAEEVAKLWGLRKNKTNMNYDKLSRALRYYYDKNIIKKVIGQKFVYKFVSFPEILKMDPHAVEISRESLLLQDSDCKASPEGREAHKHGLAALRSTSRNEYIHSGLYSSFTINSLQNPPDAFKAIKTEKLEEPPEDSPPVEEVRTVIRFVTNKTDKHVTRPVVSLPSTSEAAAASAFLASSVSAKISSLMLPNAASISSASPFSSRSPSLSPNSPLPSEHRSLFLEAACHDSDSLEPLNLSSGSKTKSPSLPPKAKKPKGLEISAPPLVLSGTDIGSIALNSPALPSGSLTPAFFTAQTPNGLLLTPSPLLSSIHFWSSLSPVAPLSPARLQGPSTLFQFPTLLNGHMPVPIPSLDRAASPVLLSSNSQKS
# In short: as §1
# FEV = target: T7, FEV (Homo sapiens, UniProt Q99581 1-238); conditions: protein: recombinant; tags: N-terminal GST; dsDNA, one strand shown
# T7 sequence: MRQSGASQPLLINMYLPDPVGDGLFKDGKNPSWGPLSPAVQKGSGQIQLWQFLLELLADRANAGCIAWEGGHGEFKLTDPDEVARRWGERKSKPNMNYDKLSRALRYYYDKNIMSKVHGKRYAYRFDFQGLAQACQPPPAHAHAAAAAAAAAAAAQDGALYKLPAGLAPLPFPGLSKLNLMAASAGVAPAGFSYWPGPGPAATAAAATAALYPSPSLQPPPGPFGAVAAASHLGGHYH
# In short: as §1
# ETV5 = ETV5 (Homo sapiens, UniProt P41161 1-510); conditions: protein: recombinant; tags: N-terminal GST; dsDNA, one strand shown
# Sequence of ETV5 (P41161 whole entry): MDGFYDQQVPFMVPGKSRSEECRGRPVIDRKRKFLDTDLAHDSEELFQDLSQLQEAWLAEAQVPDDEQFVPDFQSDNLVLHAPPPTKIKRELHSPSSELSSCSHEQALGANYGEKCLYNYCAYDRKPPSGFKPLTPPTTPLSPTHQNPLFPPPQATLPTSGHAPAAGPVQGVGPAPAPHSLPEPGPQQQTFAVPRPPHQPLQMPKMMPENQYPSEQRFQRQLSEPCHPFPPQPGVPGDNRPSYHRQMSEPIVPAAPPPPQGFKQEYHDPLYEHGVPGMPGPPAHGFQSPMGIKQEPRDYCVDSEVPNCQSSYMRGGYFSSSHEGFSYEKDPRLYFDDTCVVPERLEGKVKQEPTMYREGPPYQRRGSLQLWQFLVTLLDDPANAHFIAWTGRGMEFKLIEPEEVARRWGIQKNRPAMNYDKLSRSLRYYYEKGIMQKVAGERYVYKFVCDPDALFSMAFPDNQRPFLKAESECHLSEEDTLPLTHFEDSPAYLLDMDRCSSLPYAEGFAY
# In short: as §1
# HSF1 = HSF1 (Homo sapiens, UniProt Q00613 1-529); conditions: protein: recombinant; tags: N-terminal GST; chain copies: 3; dsDNA, one strand shown
# Sequence of HSF1 (Q00613 whole entry): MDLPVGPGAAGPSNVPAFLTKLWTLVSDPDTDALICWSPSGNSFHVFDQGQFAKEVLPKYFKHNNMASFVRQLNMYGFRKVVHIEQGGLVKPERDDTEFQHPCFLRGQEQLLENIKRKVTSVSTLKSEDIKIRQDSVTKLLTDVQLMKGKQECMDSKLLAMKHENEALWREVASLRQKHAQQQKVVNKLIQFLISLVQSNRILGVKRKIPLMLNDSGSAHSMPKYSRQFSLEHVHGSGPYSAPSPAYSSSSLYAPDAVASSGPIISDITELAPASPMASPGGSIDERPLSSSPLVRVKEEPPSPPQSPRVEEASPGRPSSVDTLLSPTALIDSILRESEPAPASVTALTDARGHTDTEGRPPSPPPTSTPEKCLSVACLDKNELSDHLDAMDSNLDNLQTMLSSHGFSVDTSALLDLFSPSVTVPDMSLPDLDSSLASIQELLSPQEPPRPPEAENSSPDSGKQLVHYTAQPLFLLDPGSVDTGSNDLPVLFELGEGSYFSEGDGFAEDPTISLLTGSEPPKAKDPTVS
# In short: as §1
# SPIC = target: T8, SPIC (Homo sapiens, UniProt Q8N5J4 1-248); conditions: protein: recombinant; tags: N-terminal GST; dsDNA, one strand shown
# T8 sequence: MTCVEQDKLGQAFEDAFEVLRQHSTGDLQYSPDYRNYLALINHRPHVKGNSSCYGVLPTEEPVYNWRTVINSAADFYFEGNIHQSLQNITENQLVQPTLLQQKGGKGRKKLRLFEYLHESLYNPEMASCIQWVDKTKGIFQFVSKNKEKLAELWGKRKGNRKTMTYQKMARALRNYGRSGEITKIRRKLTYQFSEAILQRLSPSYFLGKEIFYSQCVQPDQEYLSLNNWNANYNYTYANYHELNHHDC
# In short: as §1
# ELF4 = ELF4 (Homo sapiens, UniProt Q99607 1-663); conditions: protein: recombinant; tags: N-terminal GST; dsDNA, one strand shown
# Sequence of ELF4 (Q99607 whole entry): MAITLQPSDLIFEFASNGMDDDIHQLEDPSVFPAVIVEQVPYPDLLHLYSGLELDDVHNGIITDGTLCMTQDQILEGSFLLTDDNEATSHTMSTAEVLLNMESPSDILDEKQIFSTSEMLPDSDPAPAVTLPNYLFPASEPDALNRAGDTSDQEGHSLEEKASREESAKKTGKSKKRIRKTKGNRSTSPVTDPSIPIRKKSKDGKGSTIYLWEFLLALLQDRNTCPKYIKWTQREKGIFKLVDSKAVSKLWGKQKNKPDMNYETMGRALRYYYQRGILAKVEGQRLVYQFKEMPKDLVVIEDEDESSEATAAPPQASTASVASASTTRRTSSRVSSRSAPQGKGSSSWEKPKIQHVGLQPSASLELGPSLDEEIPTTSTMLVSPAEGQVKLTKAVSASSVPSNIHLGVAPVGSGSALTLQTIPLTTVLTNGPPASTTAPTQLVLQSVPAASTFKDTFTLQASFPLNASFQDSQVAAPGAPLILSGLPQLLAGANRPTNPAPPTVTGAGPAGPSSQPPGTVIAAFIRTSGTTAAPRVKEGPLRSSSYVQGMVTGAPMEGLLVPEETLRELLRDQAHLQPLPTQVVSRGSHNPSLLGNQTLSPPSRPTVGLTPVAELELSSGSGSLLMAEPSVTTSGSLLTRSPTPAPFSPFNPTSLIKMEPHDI
# In short: as §1
# ELK4 = target: T9, ELK4 (Homo sapiens, UniProt P28324-2 1-405); conditions: protein: recombinant; tags: N-terminal GST; dsDNA, one strand shown
# T9 sequence: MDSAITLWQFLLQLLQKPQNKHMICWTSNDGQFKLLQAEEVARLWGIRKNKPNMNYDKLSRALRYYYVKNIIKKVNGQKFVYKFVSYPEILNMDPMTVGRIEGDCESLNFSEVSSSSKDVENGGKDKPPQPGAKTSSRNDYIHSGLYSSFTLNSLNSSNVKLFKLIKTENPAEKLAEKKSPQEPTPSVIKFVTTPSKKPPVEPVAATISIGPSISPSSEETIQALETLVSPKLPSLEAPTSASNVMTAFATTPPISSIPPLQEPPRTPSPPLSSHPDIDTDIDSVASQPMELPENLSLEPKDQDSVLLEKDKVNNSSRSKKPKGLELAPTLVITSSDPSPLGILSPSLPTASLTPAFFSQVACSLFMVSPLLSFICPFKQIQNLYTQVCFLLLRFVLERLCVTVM
# In short: as §1
# ETV2 = target: T10, ETV2 (Homo sapiens, UniProt O00321 1-342); conditions: protein: recombinant; tags: N-terminal GST; dsDNA, one strand shown
# T10 sequence: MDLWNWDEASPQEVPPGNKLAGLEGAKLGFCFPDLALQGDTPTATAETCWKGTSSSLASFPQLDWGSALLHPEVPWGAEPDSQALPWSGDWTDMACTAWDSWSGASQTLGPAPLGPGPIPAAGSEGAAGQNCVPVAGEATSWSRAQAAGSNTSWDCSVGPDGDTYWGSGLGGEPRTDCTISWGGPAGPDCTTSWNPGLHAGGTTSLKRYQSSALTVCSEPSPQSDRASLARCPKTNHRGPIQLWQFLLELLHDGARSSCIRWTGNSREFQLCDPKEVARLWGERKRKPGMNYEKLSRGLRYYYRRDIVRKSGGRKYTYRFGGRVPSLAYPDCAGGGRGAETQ
# In short: as §1
# ELF3 = target: T11, ELF3 (Homo sapiens, UniProt P78545 1-371); conditions: protein: recombinant; tags: N-terminal GST; dsDNA, one strand shown
# T11 sequence: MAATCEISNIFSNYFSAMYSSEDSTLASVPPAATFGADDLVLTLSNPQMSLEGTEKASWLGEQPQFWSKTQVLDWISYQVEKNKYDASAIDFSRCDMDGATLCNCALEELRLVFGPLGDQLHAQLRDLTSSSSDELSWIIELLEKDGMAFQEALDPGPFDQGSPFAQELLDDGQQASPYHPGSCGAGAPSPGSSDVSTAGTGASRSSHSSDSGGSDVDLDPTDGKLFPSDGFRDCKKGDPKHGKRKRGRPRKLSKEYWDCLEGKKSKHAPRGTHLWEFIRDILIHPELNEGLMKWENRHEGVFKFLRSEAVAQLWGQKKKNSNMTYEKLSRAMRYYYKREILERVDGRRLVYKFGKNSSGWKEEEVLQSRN
# In short: as §1
# CRX = CRX (Homo sapiens, UniProt O43186 1-299); conditions: protein: recombinant; tags: N-terminal GST; dsDNA, one strand shown
# Sequence of CRX (O43186 whole entry): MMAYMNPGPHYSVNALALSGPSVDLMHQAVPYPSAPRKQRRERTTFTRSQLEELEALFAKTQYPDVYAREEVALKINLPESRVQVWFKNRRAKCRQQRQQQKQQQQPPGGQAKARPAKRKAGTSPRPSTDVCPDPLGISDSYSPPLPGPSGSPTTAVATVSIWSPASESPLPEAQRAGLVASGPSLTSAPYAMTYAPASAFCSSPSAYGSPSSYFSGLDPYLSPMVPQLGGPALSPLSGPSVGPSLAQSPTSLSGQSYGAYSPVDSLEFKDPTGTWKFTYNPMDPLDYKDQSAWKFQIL
# In short: as §1
# ETV1 = ETV1 (Homo sapiens, UniProt P50549 1-477); conditions: protein: recombinant; tags: N-terminal GST; dsDNA, one strand shown
# Sequence of ETV1 (P50549 whole entry): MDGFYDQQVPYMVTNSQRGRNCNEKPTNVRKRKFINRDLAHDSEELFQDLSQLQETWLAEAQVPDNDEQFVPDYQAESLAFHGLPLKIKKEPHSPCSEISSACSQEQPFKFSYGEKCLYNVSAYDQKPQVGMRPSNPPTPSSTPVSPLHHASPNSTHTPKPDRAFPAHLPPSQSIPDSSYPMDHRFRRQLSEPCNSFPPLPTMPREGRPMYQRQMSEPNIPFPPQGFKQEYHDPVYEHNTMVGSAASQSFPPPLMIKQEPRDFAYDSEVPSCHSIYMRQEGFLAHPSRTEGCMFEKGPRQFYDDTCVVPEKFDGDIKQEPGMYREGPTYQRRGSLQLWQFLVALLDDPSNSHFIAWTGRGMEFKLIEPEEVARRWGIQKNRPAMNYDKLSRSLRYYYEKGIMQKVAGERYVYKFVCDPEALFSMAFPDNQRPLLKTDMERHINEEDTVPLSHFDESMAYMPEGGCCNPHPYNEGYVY
# In short: as §1
sequence,measurement,setting,value
CCTCGC,binding signal,FLI1,"1.53 fold enrichment (6-mer frequency, TF over GST control)"
same,binding signal,ELK1,"1.54 fold enrichment (6-mer frequency, TF over GST control)"
same,binding signal,GABPA,"1.43 fold enrichment (6-mer frequency, TF over GST control)"
same,binding signal,ERG,"1.5 fold enrichment (6-mer frequency, TF over GST control)"
same,binding signal,ELF1,"1.37 fold enrichment (6-mer frequency, TF over GST control)"
same,binding signal,EHF,"1.42 fold enrichment (6-mer frequency, TF over GST control)"
same,binding signal,SPI1,"1.39 fold enrichment (6-mer frequency, TF over GST control)"
same,binding signal,SPIB,"1.42 fold enrichment (6-mer frequency, TF over GST control)"
same,binding signal,ELK3,"1.26 fold enrichment (6-mer frequency, TF over GST control)"
same,binding signal,FEV,"1.37 fold enrichment (6-mer frequency, TF over GST control)"
same,binding signal,ETV5,"1.51 fold enrichment (6-mer frequency, TF over GST control)"
same,binding signal,HSF1,"1.36 fold enrichment (6-mer frequency, TF over GST control)"
same,binding signal,SPIC,"1.46 fold enrichment (6-mer frequency, TF over GST control)"
same,binding signal,ELF4,"1.6 fold enrichment (6-mer frequency, TF over GST control)"
same,binding signal,ELK4,"1.62 fold enrichment (6-mer frequency, TF over GST control)"
same,binding signal,ETV2,"1.6 fold enrichment (6-mer frequency, TF over GST control)"
same,binding signal,ELF3,"1.56 fold enrichment (6-mer frequency, TF over GST control)"
same,binding signal,CRX,"1.16 fold enrichment (6-mer frequency, TF over GST control)"
same,binding signal,ETV1,"1.54 fold enrichment (6-mer frequency, TF over GST control)"
